# Bioassay records as filed in PubChem.
# Giardia FBPA inh – qHTS Assay for Inhibitors of Fructose-1,6-bisphosphate Aldolase from Giardia Lamblia. 290,000 compounds, 0.71% hits. Potency, µM (doses to about 59.6 µM), for inactives: top-dose activity, negative = inhibition, hits mostly inhibitors. AID 2451, 2010. purified Giardia FBPA; note: potency is the fitted concentration of half-maximal effect; nearly all actives have a fitted effect of over 55% in size
# Target sequence (A8B2U2 whole entry, looked up): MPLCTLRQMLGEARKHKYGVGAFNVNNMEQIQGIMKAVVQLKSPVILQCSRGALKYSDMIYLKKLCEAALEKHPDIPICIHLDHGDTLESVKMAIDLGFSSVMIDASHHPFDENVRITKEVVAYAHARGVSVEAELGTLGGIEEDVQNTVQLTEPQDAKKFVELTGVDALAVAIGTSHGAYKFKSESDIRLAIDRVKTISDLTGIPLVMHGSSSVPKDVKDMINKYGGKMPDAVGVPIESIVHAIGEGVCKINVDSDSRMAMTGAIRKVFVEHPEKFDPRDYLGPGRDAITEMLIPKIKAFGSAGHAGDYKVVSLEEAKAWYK
#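 40 nM FBPA preincubated 10 min at RT with compound (up to 57.5 uM final), then substrate plus GAPDH/TPI/NAD/arsenate coupling and diaphorase/resazurin added. Fluorescence read after 20 min at RT, 525/598 nm.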
# FMDV antiviral – High Throughput Screening for Foot and Mouth Disease Virus Antivirals; FMDV antiviral cell-based qHTS; Potency, µM (series often up to 57.9 µM), for the others: at the top dose activity change, negative = inhibition, most hits filed as inhibitors; 410,000 compounds, 1.2% hits; AID 1159524, 2015; calls by dose curve; tested in HEK293T cells; note: read-out not given here; potency is the fitted concentration of half-maximal effect; nearly all actives have a fitted effect of over 45% in size
# HCV inh – qHTS Assay for Inhibitors of Hepatitis C Virus (HCV); Potency, µM (highest dose often 41.8 µM), without a hit: at the top dose activity change, negative = inhibition, actives largely listed as inhibitors; Huh7.5.1 HCVcc-Cre infection, luciferase reporter, 44 h; 340,000 compounds, 3.4% hits; AID 651820, 2012; note: potency is the fitted concentration of half-maximal effect
#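 1,000 cells/well; 4 h culture; + compound; + HCVcc-Cre (~0.5 moi); 44 h; luciferase substrate, RT 15 min; read 15 sec.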
# VACV mCherry inh – qHTS for Stage-Specific Inhibitors of Vaccinia Orthopoxvirus: mCherry Reporter Primary qHTS. Vaccinia virus mCherry reporter infection, fluorescence. Potency, µM (highest dose often 36.5 µM), inactives show at the highest dose activity change, negative = inhibition, most hits filed as inhibitors. 310,000 compounds, 0.63% hits; calls by dose curve; tested in A549 cells; note: potency is the fitted concentration of half-maximal effect; nearly all actives have a fitted effect of over 35% in size
# VACV Venus inh – qHTS for Stage-Specific Inhibitors of Vaccinia Orthopoxvirus: Venus Reporter Primary qHTS; Vaccinia virus Venus reporter expression, fluorescence; 330,000 compounds, 0.46% hits; Potency, µM (titrated, usually from 36.5 µM), for the others: at the top dose activity change, negative = inhibition, actives largely listed as inhibitors; calls by dose curve; tested in A549 cells; note: potency is the fitted concentration of half-maximal effect; nearly all actives have a fitted effect of over 30% in size
# HCMV inh – qHTS Assay for inhibitors of the human cytomegalovirus (HCMV). AID 1259415, 2018. 410,000 compounds, 4.5% hits. HFF cells, HCMV-luciferase reporter, 72 h; hits give low values. activity change, negative = inhibition, % at 57.5 µM; in the data active = activity change below about -60%; inconclusive = no clear call, values can overlap the other calls; inactive = above about -39%
#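 Inhibition of viral replication was scored as loss of reporter luminescence in HFFs infected with HCMV-luciferase (MOI 1 PFU/cell) for 72 h; compounds tested at 2 doses, normalized to buffer and Salinomycin controls.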
# * hit, by the source's call; i = inactive; ? = inconclusive; nt = no result shown; ! = repeats disagree. Hits are enriched below; roughly 7.5% of the tested compounds scored in any of these assays. Unless noted, calls come from the whole dose curve; as a rule, active = well fitted curve in the direction sought with a large enough effect; inconclusive = small, poorly fitted or top-dose-only effect, or another doubt; inactive = no such curve, though single readings can be large; an effect the other way counts as inactive or inconclusive. % is set by controls: 0 for no effect and ±100 for the full control effect.
SMILES,Giardia FBPA inh,FMDV antiviral,HCV inh,VACV mCherry inh,VACV Venus inh,HCMV inh
CSc1nc(-c2ccccc2)nc2ccccc12,nt,nt,nt,nt,nt,33
CN1/C(=C\C(=O)CN2C(=O)NC3(CCCCCC3)C2=O)C(C)(C)c2ccccc21,1%,20µM*,?,-16%,-2%,?
C(=N\Nc1ncnc2sc3c(c12)CCC3)/c1ccncc1,-1%,?,?,11µM*,10µM*,?
COc1ccc(-n2nnc(-c3nc(-c4ccc5c(c4)OCO5)no3)c2C)cc1Cl,nt,-11%,nt,-8%,-4%,-20
CCCOc1cc(N(CC)CC)ccc1/C=C(/C#N)c1nc2ccc(C)cc2[nH]1,-26%,?,?,i,104%,?
CC(=O)CCC(=O)NC1CCCc2c1cnn2-c1ccc(C(C)(C)C)cc1 (stereo not given),-1%,?,?,nt,nt,?
O=c1cc(-c2ccccc2)[nH]n1-c1nc2ccccc2[nH]1,?,-20%,?,-29%,-28%,-84*
CC(C)c1ccc(Nc2cc(C(=O)NCCCN(C)Cc3ccccc3)c3ccccc3n2)cc1,nt,-11%,nt,?,?,9
C[C@@H]1CN([C@@H](C)CO)C(=O)c2cc(NS(=O)(=O)c3ccc(F)cc3)ccc2O[C@@H](C)CCCCO[C@H]1CN(C)C(=O)NC1CCCCC1,nt,-24%,nt,-15%,?,-86*
O=C(COC(=O)c1ccccc1C(=O)N1CCN(c2ccc(F)cc2)CC1)NCc1ccccc1,6%,25µM*,-9%,-13%,?,4
CC1CCN(S(=O)(=O)c2cc(C(=O)NC3(C)CCS(=O)(=O)C3)ccc2Br)CC1 (stereo not given),nt,-23%,-1%,nt,nt,-61*
Cc1cc(C)c(C(=O)N2CCCC(N3CCN(c4cccc(C(F)(F)F)c4)CC3)C2)o1 (stereo not given),9%,?,11µM*,nt,nt,-17
CCc1ccc(S(=O)(=O)/N=C2\C=C(Nc3cccc(C(=O)O)c3)C(=O)c3ccccc32)cc1,nt,?,?,?,-16%,12
COCCNC(=O)CN(c1ccc(F)cc1)S(=O)(=O)c1ccc2c(c1)OCCO2,6%,12%,1%,-11%,7%,4
COc1cc(C(=O)O/N=C2\C=CC(=O)C(C)=C2)cc(OC)c1OC,20µM*,?,?,nt,nt,-27
COC(=O)c1ccc(NC(=S)N2CCN(Cc3ccc(Cl)cc3)CC2)cc1,-4%,-27%,?,nt,nt,-21
CC1(C(=O)Nc2ccc3[nH]ncc3c2)CCN1C(=O)CC(c1ccccc1)c1ccccc1 (stereo not given),nt,?,nt,-10%,-12%,0
Cc1ccc(NC(=O)C2CCN(C(=O)c3cnn(-c4ccccc4)c3-n3cccc3)CC2)cc1Cl,nt,?,nt,-14%,?,-24
COc1cc(NC(=O)c2cc(S(=O)(=O)N3CCC(C)CC3)cn2C)cc(OC)c1OC,nt,29%,nt,-1%,-6%,-102*
COCCn1c(C)cc(C(=O)CSc2cc(C)c3ccccc3n2)c1C,1%,10%,?,i,-17%,?
COc1cc(C2CC(=O)N3CN(c4ccccc4C)CSC3=C2C#N)cc(OC)c1OC (stereo not given),4.5µM*,nt,nt,nt,nt,1
COc1ccc(CNC(=O)[C@H](C)NC(=O)C2CCN(C(=O)[C@@H](N)CCSC)CC2)cc1,-22%,-10%,16%,1%,2%,13
Cc1ccc(C)c(NC(=S)N/N=C2\CCc3ccccc32)c1,8%,9%,10µM*,nt,nt,-25
Cc1cc(Oc2ccc(=O)n(C)n2)nc(SCc2ccccc2)n1,4%,-14%,23%,nt,nt,34
CC(=O)N1CCc2c(sc3c2c(=O)n(-c2ccccc2)c(=O)n3CC(=O)c2ccc(Cl)cc2)C1,nt,-23%,nt,-11%,8%,-4
SMILES,Giardia FBPA inh,FMDV antiviral,HCV inh,VACV mCherry inh,VACV Venus inh,HCMV inh
CCn1c(SCC(=O)NCc2ccco2)nnc1-c1ccc(N(C)C)cc1,nt,nt,nt,-21%,-16%,nt
O=C(OC1CCCCC1)c1ccc(NC(=O)C2CCCCC2)cc1,0%,-24%,25µM*,nt,?,-12
O=C(NCC1Cc2cccc(-c3ncccn3)c2O1)C1CCCO1 (stereo not given),nt,-2%,nt,-18%,-9%,nt
COc1ccc(C(=O)NC(=S)Nc2ccccc2N2CCCCC2)cc1[N+](=O)[O-],0%,?,13µM*,i,-10%,-11
CC(C)CNC(=O)C(=O)NCC1OCCCN1S(=O)(=O)c1ccc2c(c1)OCCO2 (stereo not given),nt,-3%,-1%,i,-8%,-17
CCN1CCCC1CNC(=O)c1cnn(-c2nccc(-c3cccs3)n2)c1C1CC1 (stereo not given),nt,-9%,nt,-9%,-6%,nt
Cc1cc(C)cc(Nc2nc(-c3ccc(S(=O)(=O)N4CCCC4)cc3)cs2)c1,-2%,?,10µM*,nt,nt,-77*
CN(C)CC(=O)N1c2ccccc2Sc2ccc(Cl)cc21,-4%,-11%,?,?,1%,-64*
COc1cccc(CNC(=O)Cn2ncn3nc(-c4cccs4)cc3c2=O)c1OC,nt,-12%,nt,-2%,-7%,10
COc1ccc(NC(=O)CCN2C(=O)c3ccccc3C2=O)c(OC)c1,2%,5%,1%,i,-9%,6
CCN(C(=O)c1cc(S(=O)(=O)N2CCOCC2)cn1C)c1ccc(OC)cc1,nt,-17%,nt,-8%,-3%,-67*
CN(C(=O)c1cccc(NC(=O)Cc2ccc(NC(=O)C3CCCN(C(=O)C4CCCC4)C3)cc2)c1)C1CCCC1 (stereo not given),nt,?,10µM*,i,0%,-8
COc1cc(/C=C/c2nc(-c3ccccc3O)n[nH]2)cc(OC)c1OC,-19%,?,11µM*,i,?,1
CC(C)[C@H](NS(=O)(=O)c1ccccc1F)C(=O)NC1CCCCC1,nt,-13%,0%,nt,nt,0
O=C(CNC(=O)c1ccccc1Br)N/N=C/c1ccco1,-1%,-10%,25%,-13%,-3%,14
O=C(NN1C(=O)/C(=C/C=C/c2ccccc2)SC1=S)c1ccncc1,-26%,-22%,2%,i,19%,-19
COc1ccc(CNC(=O)c2sc(=O)n(Cc3ccc(-c4ccccc4)cc3)c2C)cc1OC,nt,16µM*,nt,-15%,-25%,?
O=C(C1CC1)N1CCC(c2nc(-c3ccc(S(=O)(=O)N4CCCC4)cc3)no2)CC1,1%,?,?,i,-7%,9
COC(=O)C1=C(C)NC2=C(C(=O)CCC2)C1c1cn(Cc2ccc(Cl)cc2Cl)nc1-c1ccccc1 (stereo not given),0%,-4%,?,-16%,-20%,-61*
COc1ccc(-n2c(CNC(=O)c3cccc4ccccc34)nnc2SC)cc1,nt,5%,nt,-3%,-15%,nt
